# Measured values published in article PMC7862700, “An all-to-all approach to the identification of sequence-specific readers for epigenetic DNA modifications on cytosine”.
# Legend:
# Experiment in all cases: DAPPL (digital affinity profiling via proximity ligation, sequencing); 10 mM Tris-HCl pH 7.5, 50 mM NaCl, 1 mM DTT, 4% glycerol, room temperature, 30 min; GST-TFs on glutathione beads, 16-mer random dsDNA library, 0.1% formaldehyde crosslink after washing; high values mean tight binding
# Details in all cases: protein: recombinant; tags: N-terminal GST; dsDNA, one strand shown
# FLI1 = molecular target: T1, FLI1 (Homo sapiens, UniProt Q01543 1-452)
# T1 sequence: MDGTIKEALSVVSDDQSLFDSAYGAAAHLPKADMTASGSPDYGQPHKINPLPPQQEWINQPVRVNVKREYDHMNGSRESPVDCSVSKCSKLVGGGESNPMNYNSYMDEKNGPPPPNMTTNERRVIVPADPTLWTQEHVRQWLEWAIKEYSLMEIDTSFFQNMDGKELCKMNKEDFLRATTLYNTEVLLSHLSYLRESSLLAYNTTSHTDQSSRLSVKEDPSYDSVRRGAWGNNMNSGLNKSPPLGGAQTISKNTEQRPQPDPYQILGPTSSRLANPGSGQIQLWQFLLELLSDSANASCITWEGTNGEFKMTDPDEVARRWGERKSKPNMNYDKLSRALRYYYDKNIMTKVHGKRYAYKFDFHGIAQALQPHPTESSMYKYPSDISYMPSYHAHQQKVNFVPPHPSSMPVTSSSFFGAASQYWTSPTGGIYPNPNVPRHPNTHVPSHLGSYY
# Procedure, shortened: (§1)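 Pools were built from human transcription factors expressed in yeast as GST fusions, captured on glutathione beads and DNA-barcoded, along with a tag-only sample. Incubation with 200 nmole of a 16-mer random double-stranded DNA library lasted 30 min at room temperature in Tris/NaCl/DTT/glycerol buffer, and was followed by washing, 0.1% formaldehyde crosslinking, proximity ligation, PCR amplification and Illumina NextSeq500 sequencing. Binding signal is the quotient of each hexamer's read frequency for a factor and its frequency for the tag-only sample.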
# ELK1 = molecular target: T2, ELK1 (Homo sapiens, UniProt P19419 1-428)
# T2 sequence: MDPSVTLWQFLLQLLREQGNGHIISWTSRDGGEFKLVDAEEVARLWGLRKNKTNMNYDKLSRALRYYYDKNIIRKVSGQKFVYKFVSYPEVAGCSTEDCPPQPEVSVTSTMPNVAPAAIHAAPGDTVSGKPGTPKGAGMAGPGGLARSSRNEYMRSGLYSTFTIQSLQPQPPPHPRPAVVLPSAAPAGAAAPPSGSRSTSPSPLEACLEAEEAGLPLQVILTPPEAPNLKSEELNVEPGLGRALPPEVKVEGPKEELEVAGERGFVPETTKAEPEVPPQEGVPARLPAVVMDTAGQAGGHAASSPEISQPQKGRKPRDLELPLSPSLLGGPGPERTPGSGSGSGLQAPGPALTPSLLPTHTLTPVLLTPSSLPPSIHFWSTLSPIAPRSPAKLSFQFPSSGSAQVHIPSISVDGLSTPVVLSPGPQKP
# Procedure, shortened: as §1
# GABPA = molecular target: T3, GABPA (Homo sapiens, UniProt Q06546 1-454)
# T3 sequence: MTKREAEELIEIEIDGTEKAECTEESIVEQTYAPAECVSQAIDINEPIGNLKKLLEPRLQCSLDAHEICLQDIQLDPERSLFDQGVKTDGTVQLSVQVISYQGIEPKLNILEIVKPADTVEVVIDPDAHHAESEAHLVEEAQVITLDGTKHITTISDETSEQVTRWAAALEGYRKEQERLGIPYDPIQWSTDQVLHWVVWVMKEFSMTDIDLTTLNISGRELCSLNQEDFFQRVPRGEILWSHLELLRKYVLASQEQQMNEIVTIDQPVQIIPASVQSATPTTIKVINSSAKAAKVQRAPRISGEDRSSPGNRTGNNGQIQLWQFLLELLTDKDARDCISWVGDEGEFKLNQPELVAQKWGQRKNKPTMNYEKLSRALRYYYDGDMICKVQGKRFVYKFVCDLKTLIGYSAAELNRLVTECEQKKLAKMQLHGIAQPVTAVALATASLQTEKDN
# Procedure, shortened: as §1
# ERG = molecular target: T4, ERG (Homo sapiens, UniProt P11308 1-479)
# T4 sequence: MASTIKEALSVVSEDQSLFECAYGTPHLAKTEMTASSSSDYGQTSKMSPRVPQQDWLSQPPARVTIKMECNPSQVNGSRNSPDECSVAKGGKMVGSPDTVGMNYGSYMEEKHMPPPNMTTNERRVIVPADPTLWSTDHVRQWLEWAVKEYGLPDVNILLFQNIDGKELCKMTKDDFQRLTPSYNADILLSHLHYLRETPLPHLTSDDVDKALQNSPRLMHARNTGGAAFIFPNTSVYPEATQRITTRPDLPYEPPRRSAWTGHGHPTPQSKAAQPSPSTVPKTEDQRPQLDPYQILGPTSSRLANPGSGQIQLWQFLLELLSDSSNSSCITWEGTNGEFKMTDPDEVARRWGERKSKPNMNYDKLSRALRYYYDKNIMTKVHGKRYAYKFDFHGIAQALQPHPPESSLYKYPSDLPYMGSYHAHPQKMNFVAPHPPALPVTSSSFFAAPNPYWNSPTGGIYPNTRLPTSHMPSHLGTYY
# Procedure, shortened: as §1
# ELF1 = ELF1 (Homo sapiens, UniProt P32519 1-619)
# Sequence of ELF1 (P32519 whole entry): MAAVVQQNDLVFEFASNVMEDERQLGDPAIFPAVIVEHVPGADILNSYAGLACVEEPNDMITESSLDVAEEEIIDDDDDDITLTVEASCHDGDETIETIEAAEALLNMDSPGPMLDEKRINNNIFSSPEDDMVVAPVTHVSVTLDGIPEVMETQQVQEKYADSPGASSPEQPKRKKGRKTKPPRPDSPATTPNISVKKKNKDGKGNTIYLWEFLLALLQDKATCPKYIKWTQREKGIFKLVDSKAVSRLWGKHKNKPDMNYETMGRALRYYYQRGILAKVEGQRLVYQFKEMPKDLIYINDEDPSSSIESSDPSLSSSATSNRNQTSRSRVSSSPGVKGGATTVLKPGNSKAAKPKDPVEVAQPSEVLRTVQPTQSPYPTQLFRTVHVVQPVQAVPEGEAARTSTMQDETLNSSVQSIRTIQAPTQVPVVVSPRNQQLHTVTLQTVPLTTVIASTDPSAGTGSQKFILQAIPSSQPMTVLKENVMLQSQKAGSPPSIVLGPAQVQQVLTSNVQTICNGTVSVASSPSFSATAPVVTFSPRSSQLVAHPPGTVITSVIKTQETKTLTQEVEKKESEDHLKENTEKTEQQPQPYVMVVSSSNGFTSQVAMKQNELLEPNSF
# Procedure, shortened: as §1
# EHF = molecular target: T5, EHF (Homo sapiens, UniProt Q9NZC4 1-300)
# T5 sequence: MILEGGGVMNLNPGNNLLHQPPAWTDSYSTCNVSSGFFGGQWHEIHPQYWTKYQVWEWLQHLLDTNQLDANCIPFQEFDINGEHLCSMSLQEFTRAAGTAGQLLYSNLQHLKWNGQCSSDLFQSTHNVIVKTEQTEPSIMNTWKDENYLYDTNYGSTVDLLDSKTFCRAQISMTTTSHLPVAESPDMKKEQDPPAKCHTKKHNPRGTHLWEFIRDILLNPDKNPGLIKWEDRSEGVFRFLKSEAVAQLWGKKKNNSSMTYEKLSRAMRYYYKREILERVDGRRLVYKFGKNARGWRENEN
# Procedure, shortened: as §1
# SPI1 = SPI1 (Homo sapiens, UniProt P17947 1-270)
# Procedure, shortened: as §1
# SPIB = SPIB (Homo sapiens, UniProt Q01892 1-262)
# Sequence of SPIB (Q01892 whole entry): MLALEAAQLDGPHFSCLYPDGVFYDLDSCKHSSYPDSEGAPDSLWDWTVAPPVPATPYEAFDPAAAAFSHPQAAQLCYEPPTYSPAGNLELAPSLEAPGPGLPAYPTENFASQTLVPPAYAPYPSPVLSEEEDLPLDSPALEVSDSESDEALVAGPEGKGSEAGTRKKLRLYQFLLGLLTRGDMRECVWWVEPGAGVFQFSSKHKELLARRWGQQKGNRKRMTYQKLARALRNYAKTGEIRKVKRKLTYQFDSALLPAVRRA
# Procedure, shortened: as §1
# ELK3 = molecular target: T6, ELK3 (Homo sapiens, UniProt P41970 1-407)
# T6 sequence: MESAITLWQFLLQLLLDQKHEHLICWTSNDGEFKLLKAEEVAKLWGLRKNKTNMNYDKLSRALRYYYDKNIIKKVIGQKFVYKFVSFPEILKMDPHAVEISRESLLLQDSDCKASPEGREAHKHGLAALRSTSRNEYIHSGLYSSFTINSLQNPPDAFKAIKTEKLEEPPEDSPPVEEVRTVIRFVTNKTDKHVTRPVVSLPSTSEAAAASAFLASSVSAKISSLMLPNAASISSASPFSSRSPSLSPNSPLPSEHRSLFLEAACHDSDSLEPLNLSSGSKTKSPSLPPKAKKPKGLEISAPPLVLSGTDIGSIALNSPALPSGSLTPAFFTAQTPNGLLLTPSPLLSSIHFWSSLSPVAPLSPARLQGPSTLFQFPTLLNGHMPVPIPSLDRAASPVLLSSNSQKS
# Procedure, shortened: as §1
# FEV = molecular target: T7, FEV (Homo sapiens, UniProt Q99581 1-238)
# T7 sequence: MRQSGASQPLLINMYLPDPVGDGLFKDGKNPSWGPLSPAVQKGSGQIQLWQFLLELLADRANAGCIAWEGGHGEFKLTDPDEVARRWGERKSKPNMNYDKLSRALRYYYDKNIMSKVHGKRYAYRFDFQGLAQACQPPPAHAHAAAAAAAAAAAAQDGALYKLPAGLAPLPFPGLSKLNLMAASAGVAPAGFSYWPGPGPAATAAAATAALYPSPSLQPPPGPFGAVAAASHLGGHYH
# Procedure, shortened: as §1
# ETV5 = ETV5 (Homo sapiens, UniProt P41161 1-510)
# Sequence of ETV5 (P41161 whole entry): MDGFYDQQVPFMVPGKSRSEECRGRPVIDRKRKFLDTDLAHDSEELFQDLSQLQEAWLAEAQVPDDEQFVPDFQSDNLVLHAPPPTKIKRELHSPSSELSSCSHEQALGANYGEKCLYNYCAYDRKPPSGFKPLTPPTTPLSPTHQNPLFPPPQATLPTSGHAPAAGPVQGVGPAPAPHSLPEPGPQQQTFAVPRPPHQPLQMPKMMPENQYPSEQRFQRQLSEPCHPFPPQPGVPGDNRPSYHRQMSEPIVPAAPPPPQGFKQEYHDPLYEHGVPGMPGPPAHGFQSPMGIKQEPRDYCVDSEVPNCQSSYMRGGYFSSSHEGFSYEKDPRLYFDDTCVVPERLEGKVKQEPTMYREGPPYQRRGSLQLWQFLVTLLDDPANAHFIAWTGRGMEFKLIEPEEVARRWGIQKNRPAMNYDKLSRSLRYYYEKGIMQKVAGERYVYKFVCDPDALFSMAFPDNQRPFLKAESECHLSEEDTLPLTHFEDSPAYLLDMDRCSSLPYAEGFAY
# Procedure, shortened: as §1
# SPIC = molecular target: T8, SPIC (Homo sapiens, UniProt Q8N5J4 1-248)
# T8 sequence: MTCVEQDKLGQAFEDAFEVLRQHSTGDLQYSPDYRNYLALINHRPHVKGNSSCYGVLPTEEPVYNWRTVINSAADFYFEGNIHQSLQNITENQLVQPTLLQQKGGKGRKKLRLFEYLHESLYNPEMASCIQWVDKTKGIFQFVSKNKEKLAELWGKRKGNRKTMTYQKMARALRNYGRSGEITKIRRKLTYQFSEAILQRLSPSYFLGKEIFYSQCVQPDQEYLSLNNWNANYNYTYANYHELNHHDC
# Procedure, shortened: as §1
# ELF4 = ELF4 (Homo sapiens, UniProt Q99607 1-663)
# Sequence of ELF4 (Q99607 whole entry): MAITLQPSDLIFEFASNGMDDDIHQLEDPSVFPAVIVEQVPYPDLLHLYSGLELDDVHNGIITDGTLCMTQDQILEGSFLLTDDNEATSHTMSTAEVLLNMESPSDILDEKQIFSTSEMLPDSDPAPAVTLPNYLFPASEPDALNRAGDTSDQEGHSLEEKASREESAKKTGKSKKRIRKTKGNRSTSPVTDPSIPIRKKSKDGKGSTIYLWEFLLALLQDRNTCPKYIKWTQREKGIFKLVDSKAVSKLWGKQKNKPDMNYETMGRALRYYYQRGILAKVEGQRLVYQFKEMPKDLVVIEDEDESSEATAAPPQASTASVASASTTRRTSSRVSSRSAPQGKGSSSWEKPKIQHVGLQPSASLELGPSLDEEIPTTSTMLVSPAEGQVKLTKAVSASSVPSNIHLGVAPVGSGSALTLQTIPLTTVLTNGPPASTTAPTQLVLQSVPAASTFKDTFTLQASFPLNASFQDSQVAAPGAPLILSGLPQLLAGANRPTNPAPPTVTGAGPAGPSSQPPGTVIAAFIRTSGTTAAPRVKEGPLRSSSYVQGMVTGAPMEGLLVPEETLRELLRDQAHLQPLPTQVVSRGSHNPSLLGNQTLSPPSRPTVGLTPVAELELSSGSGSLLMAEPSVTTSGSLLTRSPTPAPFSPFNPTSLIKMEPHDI
# Procedure, shortened: as §1
# ELK4 = molecular target: T9, ELK4 (Homo sapiens, UniProt P28324-2 1-405)
# T9 sequence: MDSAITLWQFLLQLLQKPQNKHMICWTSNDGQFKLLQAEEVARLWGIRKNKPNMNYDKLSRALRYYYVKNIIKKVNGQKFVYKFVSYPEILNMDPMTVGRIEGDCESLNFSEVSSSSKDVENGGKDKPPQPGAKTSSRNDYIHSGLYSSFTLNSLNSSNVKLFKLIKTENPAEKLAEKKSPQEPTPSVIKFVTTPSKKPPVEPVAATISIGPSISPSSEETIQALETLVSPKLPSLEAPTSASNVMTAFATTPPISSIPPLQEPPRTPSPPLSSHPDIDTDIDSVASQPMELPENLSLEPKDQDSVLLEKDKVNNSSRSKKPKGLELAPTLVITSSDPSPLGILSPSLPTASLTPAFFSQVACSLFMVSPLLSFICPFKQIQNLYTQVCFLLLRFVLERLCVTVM
# Procedure, shortened: as §1
# ETV2 = molecular target: T10, ETV2 (Homo sapiens, UniProt O00321 1-342)
# T10 sequence: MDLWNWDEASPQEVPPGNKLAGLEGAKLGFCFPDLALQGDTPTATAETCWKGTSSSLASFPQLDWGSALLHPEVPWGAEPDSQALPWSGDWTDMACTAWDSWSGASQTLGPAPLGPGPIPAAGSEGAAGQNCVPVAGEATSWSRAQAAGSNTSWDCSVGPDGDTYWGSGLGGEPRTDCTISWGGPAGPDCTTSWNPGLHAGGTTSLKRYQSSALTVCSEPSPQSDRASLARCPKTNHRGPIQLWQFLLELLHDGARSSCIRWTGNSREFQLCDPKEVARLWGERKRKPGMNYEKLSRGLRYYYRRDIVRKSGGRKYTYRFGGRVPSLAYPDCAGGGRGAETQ
# Procedure, shortened: as §1
# ELF3 = molecular target: T11, ELF3 (Homo sapiens, UniProt P78545 1-371)
# T11 sequence: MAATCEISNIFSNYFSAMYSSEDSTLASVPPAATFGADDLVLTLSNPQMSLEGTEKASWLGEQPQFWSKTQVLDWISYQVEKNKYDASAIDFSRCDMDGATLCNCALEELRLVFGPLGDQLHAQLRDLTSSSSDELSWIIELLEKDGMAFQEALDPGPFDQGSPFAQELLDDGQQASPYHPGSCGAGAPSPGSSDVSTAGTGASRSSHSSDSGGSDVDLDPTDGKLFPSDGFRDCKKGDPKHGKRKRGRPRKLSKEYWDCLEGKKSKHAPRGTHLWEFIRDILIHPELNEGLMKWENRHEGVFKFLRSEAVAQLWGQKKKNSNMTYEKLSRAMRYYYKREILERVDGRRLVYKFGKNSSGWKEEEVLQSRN
# Procedure, shortened: as §1
# ETV1 = ETV1 (Homo sapiens, UniProt P50549 1-477)
# Sequence of ETV1 (P50549 whole entry): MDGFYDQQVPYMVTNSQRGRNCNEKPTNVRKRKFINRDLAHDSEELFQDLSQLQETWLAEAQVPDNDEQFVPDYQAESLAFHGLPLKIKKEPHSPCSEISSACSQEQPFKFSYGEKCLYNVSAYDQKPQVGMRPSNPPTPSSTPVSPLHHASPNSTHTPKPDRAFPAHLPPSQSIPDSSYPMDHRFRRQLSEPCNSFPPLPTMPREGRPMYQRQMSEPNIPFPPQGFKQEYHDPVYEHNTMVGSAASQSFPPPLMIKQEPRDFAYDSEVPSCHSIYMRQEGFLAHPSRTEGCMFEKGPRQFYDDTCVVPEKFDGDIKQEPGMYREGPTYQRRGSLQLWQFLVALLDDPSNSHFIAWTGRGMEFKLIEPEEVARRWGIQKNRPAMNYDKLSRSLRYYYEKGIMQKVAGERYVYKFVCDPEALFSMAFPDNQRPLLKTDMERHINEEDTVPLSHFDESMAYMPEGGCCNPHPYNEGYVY
# Procedure, shortened: as §1
sequence,measurement,setting,value
CCAAAC,binding signal,FLI1,"1.02 fold enrichment (6-mer frequency, TF over GST control)"
same,binding signal,ELK1,"1.13 fold enrichment (6-mer frequency, TF over GST control)"
same,binding signal,GABPA,"1.15 fold enrichment (6-mer frequency, TF over GST control)"
same,binding signal,ERG,"1.11 fold enrichment (6-mer frequency, TF over GST control)"
same,binding signal,ELF1,"1.16 fold enrichment (6-mer frequency, TF over GST control)"
same,binding signal,EHF,"1.07 fold enrichment (6-mer frequency, TF over GST control)"
same,binding signal,SPI1,"1.06 fold enrichment (6-mer frequency, TF over GST control)"
same,binding signal,SPIB,"1.06 fold enrichment (6-mer frequency, TF over GST control)"
same,binding signal,ELK3,"1.15 fold enrichment (6-mer frequency, TF over GST control)"
same,binding signal,FEV,"1.08 fold enrichment (6-mer frequency, TF over GST control)"
same,binding signal,ETV5,"1.07 fold enrichment (6-mer frequency, TF over GST control)"
same,binding signal,SPIC,"1.16 fold enrichment (6-mer frequency, TF over GST control)"
same,binding signal,ELF4,"1.14 fold enrichment (6-mer frequency, TF over GST control)"
same,binding signal,ELK4,"1.15 fold enrichment (6-mer frequency, TF over GST control)"
same,binding signal,ETV2,"1.07 fold enrichment (6-mer frequency, TF over GST control)"
same,binding signal,ELF3,"1.11 fold enrichment (6-mer frequency, TF over GST control)"
same,binding signal,ETV1,"1.02 fold enrichment (6-mer frequency, TF over GST control)"
